Assay results as given in PubChem BioAssay (NCI).
Compounds without any hit were thinned out: in the full panel of roughly 79,000, 15% have a hit. Calls of active or inactive are those of the source. Rule as the data show it: active = growth inhibition above about 70%; inactive = the rest.

Assays:
[1] = NCI Yeast Anticancer Drug Screen. Data for the rad52 strain (AID 147);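 also: 0% = growth of vehicle-treated control cultures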; details: S. cerevisiae rad52 mutant growth inhibition, active compounds read high
Summary of the method: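 DNA repair-defective yeast; compound exposure; growth scored against vehicle controls.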

[2] = NCI Yeast Anticancer Drug Screen. Data for the wt1 strain (AID 149);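 also: 0% = growth of vehicle-treated wt1 cultures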; details: S. cerevisiae wt1 strain (SPY 50644) growth inhibition, active compounds read high
Summary of the method: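 The wt1 strain was treated with compounds, and growth was compared with vehicle-treated cultures to give inhibition.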

[3] = NCI Yeast Anticancer Drug Screen. Data for the rad50EPP+ strain (AID 151);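 also: 0% = growth of vehicle-treated control cultures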; details: S. cerevisiae rad50 mutant strain, active compounds read high
Summary of the method: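 rad50EPP+ yeast treated with test compounds. Readout: growth vs vehicle control.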

[4] = NCI Yeast Anticancer Drug Screen. Data for the mgt1 strain (AID 153); details: S. cerevisiae mgt1 mutant growth inhibition, active compounds read high
Summary of the method: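 Growth inhibition relative to vehicle controls was scored for the mgt1 yeast strain after compound exposure.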

[5] = NCI Yeast Anticancer Drug Screen. Data for the rad50 strain (AID 155);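 also: 0% = growth of vehicle-only cultures of the same strain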; details: S. cerevisiae rad50 strain growth inhibition, active compounds read high
Summary of the method: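 Cells are treated with compound, grown, and their growth is then scored against vehicle-only cultures of the same repair-deficient yeast strain.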

[6] = NCI Yeast Anticancer Drug Screen. Data for the mec2-1 strain (AID 157); details: S. cerevisiae mec2-1 strain, active compounds read high
Summary of the method: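 Growth inhibition is read against vehicle-treated controls after compound exposure of the mec2-1 yeast strain, which is defective in DNA damage repair or cell cycle control.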

[7] = NCI Yeast Anticancer Drug Screen. Data for the rad14 strain (AID 159);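 also: 0% = growth of vehicle-treated control cultures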; details: S. cerevisiae rad14 strain growth inhibition, active compounds read high
Summary of the method: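 Readout: yeast growth inhibition, referenced to vehicle-only cultures. Strain bears a defined alteration in DNA damage repair.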

[8] = NCI Yeast Anticancer Drug Screen. Data for the sgs1 mgt1 strain (AID 161);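 also: 0% = growth of cultures given vehicle only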; details: S. cerevisiae sgs1 mgt1 strain, active compounds read high
Summary of the method: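 Percent growth inhibition was derived by comparing compound-exposed mutant yeast with vehicle-exposed cultures. The strain carries alterations in DNA damage repair.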

[9] = NCI Yeast Anticancer Drug Screen. Data for the CLN2oe strain (AID 163);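 also: 0% = growth of vehicle-only control cultures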; details: S. cerevisiae CLN2oe strain, active compounds read high
Summary of the method: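 Compound-treated yeast; growth vs vehicle ctrl = % inhibition. Genetically altered strain (cell-cycle control).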

[10] = NCI Yeast Anticancer Drug Screen. Data for the cln2 rad14 strain (AID 165);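 also: 0% = growth equal to vehicle treated cultures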; details: S. cerevisiae cln2 rad14 strain, active compounds read high
Summary of the method: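 Growth inhibition, relative to vehicle-treated controls, is the read-out. The test organism is a yeast strain with defined genetic alterations, cln2 rad14.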

[11] = NCI Yeast Anticancer Drug Screen. Data for the bub3 strain (AID 167); details: S. cerevisiae bub3 mutant strain, active compounds read high
Summary of the method: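 Part of a panel of yeast mutants defective in DNA damage repair or cell cycle regulation. Each strain is grown with compound, and inhibition is calculated relative to solvent-treated cultures.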

[12] = NCI Yeast Anticancer Drug Screen. Data for the wt2 strain (AID 169);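 also: 0% = growth of vehicle-treated yeast cultures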; details: S. cerevisiae wt2 strain growth inhibition, active compounds read high
Summary of the method: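 Compound exposure of yeast; growth compared with vehicle controls; inhibition reported.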

[13] = NCI Yeast Anticancer Drug Screen. Data for the mlh1 strain (AID 171);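 also: 0% = growth of vehicle-treated control cultures of the same strain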; details: S. cerevisiae mlh1 strain growth inhibition, active compounds read high
Summary of the method: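 Compounds are applied to a genetically altered yeast strain, and its growth is compared with that of vehicle-treated cultures to give percent inhibition.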

[14] = NCI Yeast Anticancer Drug Screen. Data for the sgs1 strain (AID 173);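 also: 0% = growth of vehicle-only control cultures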; details: S. cerevisiae sgs1 mutant, active compounds read high
Summary of the method: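 Compounds applied to genetically altered yeast; growth compared with vehicle-treated cultures to give % inhibition.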

[15] = NCI Yeast Anticancer Drug Screen. Data for the mlh1 rad18 strain (AID 175); details: S. cerevisiae mlh1 rad18 strain growth inhibition, active compounds read high
Summary of the method: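 Cells of a genetically altered yeast strain, deficient in DNA damage repair, were treated with compound. Their growth was then compared with that of vehicle-treated cultures to give inhibition.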

[16] = NCI Yeast Anticancer Drug Screen. Data for the rad18 strain (AID 177); details: S. cerevisiae rad18 mutant growth inhibition, active compounds read high
Summary of the method: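 Compounds are applied to a repair-deficient yeast strain, and growth is compared with that of vehicle-treated cultures to give percent inhibition.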

[17] = at 5.0 µM (retest, dose inferred, filed as 0.5)
[18] = at 50.0 µM (retest, dose inferred, filed as 5.0)

Measured: growth inhibition

CN(C)N=Nc1ccc(N(C)C)cc1
inactive: [1]; at 1.2 µM -1% | [1]; at 3.7 µM 1% | [1]; at 11.0 µM 4% | [1]; at 33.0 µM 16% | [1]; at 100.0 µM 53% | [2]; at 1.2 µM 1% | [2]; at 3.7 µM -4% | [2]; at 11.0 µM -3% | [2]; at 33.0 µM -2% | [2]; at 100.0 µM 5% | [3]; at 1.2 µM 4% | [3]; at 3.7 µM 8% | [3]; at 11.0 µM 31% | [3]; at 33.0 µM 53% | [3]; at 100.0 µM 55% | [4]; at 1.2 µM -3% | [4]; at 3.7 µM -3% | [4]; at 11.0 µM -1% | [4]; at 33.0 µM 19% | [4]; at 100.0 µM 12% | [5]; at 1.2 µM 1% | [5]; at 3.7 µM 1% | [5]; [17] -7% | [5]; at 11.0 µM 3% | [5]; at 33.0 µM 5% | [5]; [18] 27% | [5]; at 100.0 µM 14% | [6]; at 1.2 µM 2% | [6]; at 3.7 µM 3% | [6]; [17] -9% | [6]; at 11.0 µM 3% | [6]; at 33.0 µM 7% | [6]; [18] -9% | [6]; at 50.0 µM 16.4% | [6]; at 100.0 µM 9% | [7]; at 1.2 µM -1% | [7]; at 3.7 µM 0% | [7]; at 11.0 µM 2% | [7]; at 33.0 µM 3% | [7]; at 100.0 µM 7% | [8]; [17] 2% | [8]; [18] 51% | [8]; at 50.0 µM 20.9% | [9]; at 1.2 µM -2% | [9]; at 3.7 µM -5% | [9]; at 11.0 µM -2% | [9]; at 33.0 µM -2% | [9]; at 100.0 µM -1% | [10]; [17] 2% | [10]; [18] 8% | [10]; at 50.0 µM 44.1% | [11]; at 1.2 µM 0% | [11]; at 3.7 µM -3% | [11]; [17] 18% | [11]; at 11.0 µM -7% | [11]; at 33.0 µM -5% | [11]; [18] 33% | [11]; at 50.0 µM 12.3% | [11]; at 100.0 µM 3% | [12]; at 1.2 µM -1% | [12]; at 3.7 µM -1% | [12]; at 11.0 µM 0% | [12]; at 33.0 µM 2% | [12]; at 100.0 µM 13% | [13]; at 1.2 µM -2% | [13]; at 3.7 µM -3% | [13]; at 11.0 µM 1% | [13]; at 33.0 µM 3% | [13]; at 100.0 µM 10% | [14]; at 1.2 µM 0% | [14]; at 3.7 µM 4% | [14]; at 11.0 µM 6% | [14]; at 33.0 µM 15% | [14]; at 100.0 µM 28% | [15]; [17] 23% | [16]; at 1.2 µM 1% | [16]; at 3.7 µM 1% | [16]; at 11.0 µM -15% | [16]; at 33.0 µM 11% | [16]; at 100.0 µM 29%
active: [5]; at 50.0 µM 82.5% | [15]; [18] 77% | [15]; at 50.0 µM 70.3%

CCCCCCCCNCCCCCCCC
active: [1]; at 11.0 µM 76% | [1]; at 33.0 µM 99% | [1]; at 100.0 µM 99% | [2]; at 33.0 µM 96% | [2]; at 100.0 µM 99% | [3]; at 33.0 µM 92% | [3]; at 100.0 µM 99% | [4]; at 11.0 µM 97% | [4]; at 33.0 µM 100% | [4]; at 100.0 µM 100% | [5]; at 11.0 µM 96% | [5]; at 33.0 µM 98% | [5]; [18] 99% | [5]; at 50.0 µM 99.5% | [5]; at 100.0 µM 98% | [6]; at 11.0 µM 77% | [6]; at 33.0 µM 98% | [6]; [18] 100% | [6]; at 50.0 µM 99.7% | [6]; at 100.0 µM 98% | [7]; at 3.7 µM 82% | [7]; at 11.0 µM 97% | [7]; at 33.0 µM 98% | [7]; at 100.0 µM 98% | [8]; [17] 82% | [8]; [18] 100% | [8]; at 50.0 µM 99.5% | [9]; at 33.0 µM 97% | [9]; at 100.0 µM 97% | [10]; [18] 100% | [10]; at 50.0 µM 99.1% | [11]; [17] 74% | [11]; at 11.0 µM 95% | [11]; at 33.0 µM 98% | [11]; [18] 99% | [11]; at 50.0 µM 99.5% | [11]; at 100.0 µM 99% | [12]; at 11.0 µM 76% | [12]; at 33.0 µM 99% | [12]; at 100.0 µM 99% | [13]; at 11.0 µM 96% | [13]; at 33.0 µM 99% | [13]; at 100.0 µM 100% | [14]; at 11.0 µM 94% | [14]; at 33.0 µM 97% | [14]; at 100.0 µM 97% | [15]; [17] 80% | [15]; [18] 99% | [15]; at 50.0 µM 99.3% | [16]; at 11.0 µM 91% | [16]; at 33.0 µM 99% | [16]; at 100.0 µM 95%
inactive: [1]; at 1.2 µM 4% | [1]; at 3.7 µM 18% | [2]; at 1.2 µM 0% | [2]; at 3.7 µM 2% | [2]; at 11.0 µM 29% | [3]; at 1.2 µM 1% | [3]; at 3.7 µM -1% | [3]; at 11.0 µM 24% | [4]; at 1.2 µM 12% | [4]; at 3.7 µM 29% | [5]; at 1.2 µM 6% | [5]; at 3.7 µM 3% | [5]; [17] 67% | [6]; at 1.2 µM 2% | [6]; at 3.7 µM 13% | [6]; [17] 9% | [7]; at 1.2 µM 50% | [9]; at 1.2 µM 13% | [9]; at 3.7 µM 21% | [9]; at 11.0 µM 60% | [10]; [17] 65% | [11]; at 1.2 µM 33% | [11]; at 3.7 µM 49% | [12]; at 1.2 µM 0% | [12]; at 3.7 µM 17% | [13]; at 1.2 µM 6% | [13]; at 3.7 µM 20% | [14]; at 1.2 µM 11% | [14]; at 3.7 µM 30% | [16]; at 1.2 µM 14% | [16]; at 3.7 µM 38%
